According to PubChem BioAssay (NCI):
About 79,000 compounds went through this panel and 15% of them were active in at least one assay; those are over-represented in the sample as a whole. Cut-off read from the data, not from the text of the source: active = growth inhibition above about 70%; inactive = the rest.

Key:
[1] = NCI Yeast Anticancer Drug Screen. Data for the rad50 strain (AID 155);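 note: 0% = growth of vehicle-only cultures of the same strain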; conditions: S. cerevisiae rad50 strain growth inhibition; at 50.0 µM; hits give high values
Procedure, shortened: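 Vehicle-treated cultures provide the reference for the growth inhibition reported for compound-exposed, repair-deficient yeast.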

[2] = NCI Yeast Anticancer Drug Screen. Data for the mec2-1 strain (AID 157); conditions: S. cerevisiae mec2-1 strain, at 50.0 µM, hits give high values
Procedure, shortened: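 Growth inhibition is read against vehicle-treated controls after compound exposure of the mec2-1 yeast strain, which is defective in DNA damage repair or cell cycle control.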

[3] = NCI Yeast Anticancer Drug Screen. Data for the sgs1 mgt1 strain (AID 161);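 note: 0% = growth of cultures given vehicle only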; conditions: S. cerevisiae sgs1 mgt1 strain, at 50.0 µM, hits give high values
Procedure, shortened: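 This yeast growth screen uses a strain with defined DNA-repair lesions; compound-treated growth is compared with vehicle-treated growth.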

[4] = NCI Yeast Anticancer Drug Screen. Data for the cln2 rad14 strain (AID 165);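 note: 0% = growth equal to vehicle treated cultures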; conditions: S. cerevisiae cln2 rad14 strain, at 50.0 µM, hits give high values
Procedure, shortened: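 Growth inhibition, relative to vehicle-treated controls, is the read-out. The test organism is a yeast strain with defined genetic alterations, cln2 rad14.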

[5] = NCI Yeast Anticancer Drug Screen. Data for the bub3 strain (AID 167); conditions: S. cerevisiae bub3 mutant strain, at 50.0 µM, hits give high values
Procedure, shortened: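 Mutant yeast screening strain plus compound; vehicle-treated cultures serve as the 0% inhibition reference.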

[6] = NCI Yeast Anticancer Drug Screen. Data for the mlh1 rad18 strain (AID 175); conditions: S. cerevisiae mlh1 rad18 strain growth inhibition; at 50.0 µM; hits give high values
Procedure, shortened: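 Cells of a genetically altered yeast strain, deficient in DNA damage repair, were treated with compound. Their growth was then compared with that of vehicle-treated cultures to give inhibition.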

Measured: growth inhibition

O=C1CCCC2C1C1CCCC(=O)C21 (stereo not given)
inactive: [1] 6.95% | [2] -7.45% | [3] 3.1% | [4] 0.9% | [5] 3.15% | [6] 20.2%

Cc1ccc(I)c(C)c1
inactive: [1] -40% | [2] -10% | [3] -39.4% | [4] -3.6% | [5] -1.15% | [6] -7.3%

Cc1c(C)c(C)c(CNNC(=S)Nc2cccc(Cl)c2)c(C)c1C
inactive: [1] -6.35% | [2] 5.7% | [3] -1.35% | [4] -3.45% | [5] -3.5% | [6] 21.1%

CC(=O)Nc1ccc(C(F)(F)F)cc1
inactive: [1] -5.2% | [2] -7.75% | [3] -15.8% | [4] -3.15% | [5] -7.7% | [6] 13.2%

CCNCCNC(=O)c1ccc(I)cc1
inactive: [1] -33.9% | [2] -7.2% | [3] -4.2% | [4] 6.65% | [5] -14.8% | [6] -10.8%

CC(=O)Oc1cccc2c1ccc1nonc12
inactive: [1] 1.75% | [2] 0.35% | [3] -2.2% | [4] -49.8% | [5] -11.4% | [6] -3%

O=C(Nc1ccccc1[N+](=O)[O-])OCCOc1ccccc1
inactive: [1] 1.65% | [2] 21.2% | [3] 6.8% | [4] -7.2% | [5] 30.8% | [6] -9.85%

Cc1c(O)c2cccc(-c3ccccc3)c2oc1=O
inactive: [1] 5.8% | [2] 17.5% | [3] 11.1% | [4] -6.3% | [5] -4.8% | [6] 17.6%

CCc1ccc(/C=C/C(=O)C(C)CN(C)C)cc1 (stereo not given)
inactive: [1] -4.9% | [2] 26.1% | [3] -2.3% | [4] 22.1% | [5] 13.9% | [6] 9.85%

Cc1cccc(C(=O)NN)c1
inactive: [1] -4.15% | [2] 10.2% | [3] -20.2% | [4] -5.4% | [5] -0.2% | [6] -5.95%

CC(C)(C)OC(=O)Cn1ncn(NC(=O)Cc2ccccc2)c1=S
inactive: [1] -27.6% | [2] -23.9% | [3] 1.05% | [4] -37.2% | [5] -33.5% | [6] -15.7%

Cc1ccc(Br)c2c1CCC2=O
inactive: [1] 1.85% | [2] -5.05% | [3] 0.9% | [4] -52.5% | [5] -23% | [6] 1.65%

O=C(O)C(Cc1ccccc1)NC(c1ccc(Cl)cc1)P(=O)(O)O (stereo not given)
inactive: [1] 14.3% | [2] 7.95% | [3] -2.3% | [4] 12.8% | [5] -4.8% | [6] 20.8%

CS(=O)(=O)N(CCC#N)c1ccc(C=O)cc1
inactive: [1] 20.4% | [2] -24.7% | [3] -7.4% | [4] -8.1% | [5] -12.2% | [6] 7%

O=C(CC[n+]1ccccc1)Nc1ccc(F)cc1F
inactive: [1] 11.4% | [2] -1.55% | [3] 26.1% | [4] 20.9% | [5] 33.6% | [6] 17.3%

Cc1ccc(NC(=S)N2CCCCC2)cc1C
inactive: [1] -1.9% | [2] 13.2% | [3] 19.3% | [4] -19.2% | [5] 25.4% | [6] 15.4%

COc1cc2c3c(c1)[nH]c(=S)n3C(=O)C(C)S2 (stereo not given)
inactive: [1] -15.9% | [2] -34.6% | [3] -4.9% | [4] -6% | [5] -3.85% | [6] -25.6%

O=C(/C=C/CBr)NC(Cc1ccccc1)C(=O)O (stereo not given)
inactive: [1] -1.45% | [2] -8.6% | [3] -18.1% | [4] -4% | [5] 15.6% | [6] -4.2%

CCOC(=O)Nc1ccccc1
inactive: [1] -1.65% | [2] 12.3% | [3] 1.55% | [4] -4.15% | [5] -6.8% | [6] 22.7%

COC1/C=C/OC2(C)Oc3c(C)c(O)c4c(O)c(c(/C=N/N5CC(C)N(C(=O)c6ccccc6)C(C)C5)c(O)c4c3C2=O)NC(=O)C(C)=C/C=C/C(C)C(O)C(C)C(O)C(C)C(OC(C)=O)C1C (stereo not given)
inactive: [1] -5.8% | [2] -13.6% | [3] -23.8% | [4] 24.6% | [5] 25.2% | [6] 5.45%
